# Screening data: PubChem BioAssay, National Center for Advancing Translational Sciences (NCATS)
# p53 reactivator – qHTS assay for re-activators of p53 using a Luc reporter; H1299 p53-A138V BP100-luciferase reporter, luminescence, 24 h; Potency, µM (doses to about 92.2 µM), actives largely listed as activators; 0.063% of 320,000 active; also: nearly all actives have a fitted effect of over 45% in size
#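 p53-null H1299 cells stably carrying temperature-sensitive p53-A138V and a BP100-luciferase reporter were pinned with compounds (4-point, 1:5 series) and held 24 hrs at 37 deg C. Luminescence was read 10 min after detection reagent.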
# BRCA1 expr act – qHTS Assay to Identify Small Molecule Activators of BRCA1 Expression; Potency, µM (doses to about 46.1 µM), usual class: activators; AID 624202, 2012; 1.1% of 380,000 active; MCF7-BRCA1-FFLuc reporter, luminescence, 48 h; response scale: scaled: vehicle 0%, 10 µM genistein 100%; also: nearly all actives have a fitted effect of over 80% in size
#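 Quantitative HTS in MCF7 cells stably reporting BRCA1 expression via firefly luciferase. Compound treatment lasts 48 h at 37 °C in phenol-red free MEM. Activation is expressed relative to genistein at 10 microM and DMSO.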
# PTHR1 ag – qHTS for PTHR1 Agonists: Primary Screen; Parathyroid hormone/parathyroid hormone-related peptide receptor (Homo sapiens), Q03431; HEK293 GP2 PTHR1 cells, GloSensor cAMP luminescence, 1 h; Potency, µM (titrated, usually from 115 µM), most hits filed as activators; 0.075% of 410,000 active; AID 743266, 2014; also: nearly all actives have a fitted effect of over 55% in size
# Target sequence (Q03431 whole entry, looked up): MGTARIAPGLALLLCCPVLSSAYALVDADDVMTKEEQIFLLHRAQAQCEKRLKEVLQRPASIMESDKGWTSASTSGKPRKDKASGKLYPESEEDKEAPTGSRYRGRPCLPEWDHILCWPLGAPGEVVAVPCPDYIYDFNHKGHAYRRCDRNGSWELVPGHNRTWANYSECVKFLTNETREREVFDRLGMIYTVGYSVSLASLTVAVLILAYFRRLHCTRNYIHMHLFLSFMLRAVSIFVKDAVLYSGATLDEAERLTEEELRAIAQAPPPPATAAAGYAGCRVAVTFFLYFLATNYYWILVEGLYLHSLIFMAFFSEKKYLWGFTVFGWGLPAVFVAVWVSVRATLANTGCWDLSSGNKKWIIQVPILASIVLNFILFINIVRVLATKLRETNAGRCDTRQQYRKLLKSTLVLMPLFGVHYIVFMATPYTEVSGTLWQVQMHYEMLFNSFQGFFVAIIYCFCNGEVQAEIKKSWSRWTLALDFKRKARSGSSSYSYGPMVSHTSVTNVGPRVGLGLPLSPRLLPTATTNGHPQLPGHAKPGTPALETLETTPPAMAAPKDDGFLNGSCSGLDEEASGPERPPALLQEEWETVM
#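 HEK-293-derived GP2 cells expressing PTHR1 and a GloSensor cAMP reporter, 3,000/well, plated overnight, given luciferin plus IBMX (each 0.5 mM as added) for 1 h at 37 °C, then compound for 1 h at 37 °C. Luminescence was read after 15 min at room temperature.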
# RGS4 inhibitor – Inhibitors of Regulator of G Protein Signaling (RGS) 4: qHTS; Potency, µM (titrated, usually from 114 µM), usual class: inhibitors; 0.039% of 390,000 active; Transcreener GDP fluorescence polarization, RGS4-accelerated GTP hydrolysis; AID 504845, 2011; also: nearly all actives have a fitted effect of over 75% in size
#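 MLSMR compounds (23 nl, pin-transferred) preincubated 10 min at room temperature with a 500nM (2x) first reagent, then RGS4 at 900nM (2x) plus Transcreener GDP mix added; fluorescence polarization (620/688 nm) read before and after 90 min at 30 °C.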
# LDHA inh – qHTS assay for inhibitors of human lactate dehydrogenase | activity change, % (values are at about 110 or 230 µM) | 0.15% of 480,000 active | purified LDHA, NADH/diaphorase-resazurin fluorescence; hits give low values | L-lactate dehydrogenase A chain (Homo sapiens), P00338; in the data active = activity change below about -30%; inconclusive = mostly about -25% to -30%
#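 Human LDH5 at 2 nM final in Tris HCl pH 7.4 with 0.06 mM NADH and 0.2 mM pyruvate, reacted 5 minutes at room temperature. Remaining NADH coupled via diaphorase/resazurin; resorufin fluorescence read at 0 and 20 minutes, normalized to enzyme-free and DMSO wells.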
# Hits are given with their value; 0 = inactive; ? = inconclusive; - = no result shown; ! = repeats disagree; [ ] = remark or other dose. Rows were chosen to be rich in hits. Some 1.1% of all compounds tested hit in one or more screens of this group. Unless noted, calls follow the shape of the dose curve; as a rule, active = well fitted curve in the direction sought with a large enough effect; inconclusive = small, poorly fitted or top-dose-only effect, or another doubt; inactive = no such curve, though single readings can be large; an effect the other way counts as inactive or inconclusive.
SMILES,p53 reactivator,BRCA1 expr act,PTHR1 ag,RGS4 inhibitor,LDHA inh
CC1C[N+](=C2C=C(N3CCOCC3)CC(C)(C)C2)CC(C)O1 (configuration not stated),0,0,0,0,-56.8
Cc1ccc2nc(CN3CCN(S(=O)(=O)c4cccc(C(F)(F)F)c4)CC3)cn2c1,-,-,-,-,0
CCN1CCN(CC(=O)N/N=C/c2cc(Br)cs2)CC1,0,0,0,0,-30
O=C(Cc1c[nH]c2ccccc12)N1CCN(S(=O)(=O)c2cc(F)ccc2F)CC1,-,-,-,-,-37
N#Cc1ccccc1NC(=O)c1cc(=O)c2ccccc2o1,0,8.9µM,0,0,0
COc1ccc(-c2nn(-c3ccccc3)cc2N)cc1,?,3.2µM,0,0,0
COC(=O)c1cc(-c2ccc(OC)cc2)n[nH]1,0,?,0,0,0
Cn1cccc1C(=O)C(=O)Nc1cccc(Cl)c1Cl,0,0,0,0,0
O=C(COc1ccc2ccccc2c1)Nc1cnc2ccccc2c1,-,-,-,-,-33
CCCCCCCc1ccc(C(=O)Nc2ccccc2C)cc1,-,-,-,-,0
Cc1ccc(SCC(=O)NC2(C#N)CCCC2)nc1,-,-,-,-,0
Cc1ccc(CCNC(=O)c2cc3c(s2)-c2ccccc2OC3)cc1,-,0,0,?,-36.4
Cn1cccc1C(=O)C(=O)Nc1ccc(Cl)cc1,?,4.5µM,0,0[11.4 µM],0
CCOc1ccc2nc(N3CCCC(C(=O)NCc4ccc(OC)cc4)C3)sc2c1 (configuration not stated),-,-,0,0,0
O=C(Cn1nc(C(=O)O)c2ccccc2c1=O)NCc1ccc(Cl)cc1,-,-,-,-,0
NC(=S)N/N=C/c1ccc2ccccc2n1,-,-,-,-,0
CCC(CO)(CO)NC(=O)c1nc(-c2ccc3cc[nH]c3c2)no1,-,-,-,-,0
CC(Cc1ccco1)NC(=O)c1ccc(Cl)c(S(C)(=O)=O)c1 (configuration not stated),-,-,-,-,-37
Cc1nn(Cc2cc(C(=O)O)c3ccccc3n2)c(C)c1Br,-,-,-,-,0
CC(C)(C)c1nnc(NC(=S)Nc2ccccc2)s1,0,2.8µM,0,0,0
CCC(=O)n1nc(-c2ccc(Cl)cc2)nc1SC,?,10µM,0,0,0
CCN1CCN(Cc2cccc(Oc3ccccc3)c2)CC1,0,0,0,0,-32
O=C(O)c1ccc(-c2ccc(Cl)cc2Cl)o1,0,0,0,0,0
O=C(Nc1ccc2oc(-c3ccccc3Cl)nc2c1)c1ncn[nH]1,?,?,0,0,0
Cc1cnc2c(S(=O)(=O)N3CCC(NS(=O)(=O)c4ccccc4)CC3)cccc2c1,-,-,-,-,0
SMILES,p53 reactivator,BRCA1 expr act,PTHR1 ag,RGS4 inhibitor,LDHA inh
COc1ccc(C2CC(c3ccc(F)cc3)=NN2c2ccccc2)cc1OC (configuration not stated),-,0,0,0,0
Cc1ccc(S(=O)(=O)N(C)c2ccc(C(=O)Nc3ccccn3)cc2)cc1,0,0,0,0,0
O=C(/C=C/c1ccco1)NCCc1ccccc1,?,6.3µM,0,0,0
O=C(Nc1ccc(-c2cnco2)cc1)c1ccc(F)cc1F,0,5µM,0,0,0
Cc1c(C(=O)N2CCCC2)oc2ccc(Br)cc12,0,6.3µM,0,0,0
COCCCNCc1c2ccccc2c(Cl)c2ccccc12,-,-,-,-,0
Cc1cccc(NC(=O)CC2CCC2)c1,?,?,?,0,0
Cc1ccc2nc(-c3ccc(NC(=O)COC(=O)c4ccc([N+](=O)[O-])o4)cc3)sc2c1,3.2µM,0,0,0,0
COCCNCCCOc1ccc(C(C)(C)c2ccccc2)cc1,0,0,0,0,-33
COc1ccccc1OCC(=O)Nc1ccc(-c2nc3ccccc3o2)cc1,-,-,-,-,0
COc1ccc(NC(=O)CCCc2ccccc2)cc1OC,?,11µM,0,0,0
COc1ccc(-c2csc(-c3cccnc3)n2)cc1C,0,13µM,0,0,0
CCc1nnc(NC(=O)/C=C/c2ccco2)s1,?,4µM,0,0,0
Cc1cccc(OCC(=O)N2CCC(c3ccccc3)C2)c1 (configuration not stated),?,7.9µM,0,0,0
